This passage reports growth results from PubChem BioAssay (NCI).

Holding throughout (assay): NCI-60 one-dose screen, 48 h (100 = growth as untreated, 0 = no growth, -100 = all killed)
Conditions in all cases: 10 µM unless noted

Assay [1] concerns NCI-H23 lung.
In assay [2] the test system is NCI-H226 lung.
In assay [3] the test system is NCI-H322M lung.
For assay [4], the system named is HOP-62 NSCLC.
Assay [5] has as its system NCI-H460 lung.
Assay [6] concerns HOP-92 NSCLC.
Assay [7] relates to NCI-H522 lung.
Assay [8] concerns A549/ATCC NSCLC.
For assay [9], the system named is 786-0 renal.
Assay [10] deals with COLO 205 colon.
The test system of assay [11] is DU-145 prostate.
Assay [12] relates to K-562 leukemia.
The test system of assay [13] is MALME-3M melanoma.
Assay [14] relates to MDA-MB-231 breast.
Assay [15] concerns RXF 393 renal.
For assay [16], the system named is SF-268 CNS.
Assay [17] has as its system SF-295 CNS.
The test system of assay [18] is SF-539 CNS.
Assay [19] relates to UACC-257 melanoma.
The test system of assay [20] is M14 melanoma.

Molecules are shown by their SMILES. Compounds without any hit were thinned out: in the full panel of roughly 83,000, 20% have a hit.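 Step 1: grow cells in 96-well plates. Step 2: add test compound at a single concentration. Step 3: incubate 48 h. Step 4: record percent growth.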 Values without a mark were called inactive. Activity calls are given as the source filed them. The calls were made as follows: active = growth percent below 10; inactive = the rest.

As for `CC1=NN(c2ccc(S(=O)(=O)O)cc2Cl)C(=O)C1`, the growth in [1] is 92.5%; in assay [2], 101%; in assay [3] it was 112%; in assay [4], 90%; in [5], 103%; in assay [6] it was 91.7%. The growth is 97.4% in [7]; 99.7% in [8]; 97.6% in [9]; 112% in assay [10]; 162% in assay [11]; 115% in assay [12]. The growth is 129% in [13]; 102% in assay [14]; 108% in assay [15]; 127% in assay [16]; 105% in assay [17]; 92.9% in assay [18]. In addition, the growth was 110% in assay [19] and 96.1% in assay [20].

For `Cn1c(=O)c2c(nc(N3CCCC3)n2C)n(C)c1=O`, the growth in assay [1] is 96.4%; in [2], 102%; in assay [3], 105%; in [4], 104%; in assay [5], 102%; in assay [6], 90.9%. Moreover, the growth in [7] was 91.5%; in assay [8], 85.6%; in assay [9], 97%; in [10], 110%; in assay [11], 105%; in assay [12], 99.2%. Besides, the growth was 103% in assay [13]; 98.9% in assay [14]; 104% in assay [15]; 97.3% in [16]; 102% in assay [17]; 101% in assay [18]. Also, the growth in assay [19] was 93.2%; in [20], 92.3%.

For `CN1CCN(c2nc(-c3csc(-c4cccs4)n3)cc3ccccc23)CC1`, the growth was 79.1% in assay [1]; 94.5% in [2]; 81% in [3]; 68.3% in assay [4]; -25.6% (active) in [5]; 23% in assay [6]. For the same compound, the growth is 70.7% in assay [7]; 47.9% in [8]; 48.1% in assay [9]; -51.1% (active) in [10]; 55.8% in assay [11]; -35.9% (active) in assay [12]. In addition, the growth in [13] was 70.4%; in assay [14] it was 41.6%; in assay [15], 40.3%; in assay [16], 49.6%; in assay [17], 83%; in [18], 86.7%. Besides, the results for the growth in assay [19] and in [20] were 21.6% and -44.9% (active), respectively.

As to `CCSc1sc(-c2ccc(C)cc2)nc1[P+](c1ccccc1)(c1ccccc1)c1ccccc1`, the growth was -13.9% (active) in [1]; -4.39% (active) in assay [2]; -16.7% (active) in assay [3]; -10.3% (active) in assay [4]; -40.5% (active) in assay [5]; -38.3% (active) in [6]. The growth in [7] is -10.4% (active); in [8] it was 3.64% (active); in assay [9] it was 5.86% (active); in [10], -26% (active); in [11], 4.57% (active); in assay [12], 0.0447% (active). Further, the growth in [13] is -28.4% (active); in assay [14], -24.8% (active); in assay [15] it was -37% (active); in [16], 7.81% (active); in assay [17], -11.3% (active); in assay [18] it was 9.93% (active). Also, the growth in assay [19] was -3.94% (active); in assay [20] it was -8.96% (active).

As to `CN(C)c1cccc2[nH]c(-c3[nH]ncc3Nc3ccnc(N)n3)nc12`, the growth in assay [1] is -45.1% (active); in assay [2], -26.6% (active); in assay [3] it was -13.6% (active); in assay [4] it was -19.6% (active); in assay [5] it was -32.7% (active); in [6], -11.3% (active). Besides, the growth in assay [7] is -24.6% (active); in assay [8] it was -7.09% (active); in assay [9], -58% (active); in assay [10] it was -64% (active); in [11], -5.08% (active); in assay [12], 3.38% (active). Moreover, the growth in assay [13] is -79% (active); in [14] it was -18.8% (active); in [15], -86.3% (active); in assay [16], -25.3% (active); in [17] it was -41.5% (active); in [18], -83.8% (active). Moreover, the growth in assay [19] is -65.8% (active); in assay [20], -79.9% (active).

For `NC1=NN=C2N(N)C(=O)c3cnn(-c4ccccc4)c3N2c2nc(-c3ccccc3)cc(-c3ccccc3)c21`, the growth is 94.1% in [1]; 87.4% in assay [2]; 103% in [3]; 96.8% in assay [4]; 103% in assay [5]; 96.7% in assay [6]. Besides, the growth in [7] is 74.9%; in [8], 100%; in [9], 104%; in [10], 116%; in assay [11] it was 108%; in assay [12], 92.9%. Moreover, the growth in assay [13] is 120%; in assay [14] it was 89.4%; in assay [15], 138%; in assay [16], 105%; in assay [17] it was 94.6%; in [18], 103%. Also, the growth in [19] is 108%; in [20] it was 99.2%.

Turning to `COc1cc2c(cc1-c1c(C)noc1C)ncc1nc(C3CCCCC3)n([C@@H](C)COC(F)F)c12`, the growth in assay [1] is 56.8%; in assay [2], 55.5%; in assay [3], 41.9%; in [4], 28.6%; in [5] it was 53%; in assay [6], 27.7%. In addition, the growth in [7] was 26.2%; in [8] it was 33.2%; in [9] it was 42.8%; in assay [10], 9.21% (active); in [11], 61%; in [12] it was 24.2%. Moreover, the growth was 72.1% in assay [13]; 41% in assay [14]; 52.2% in [15]; 55.6% in assay [16]; 45.3% in assay [17]; 31.6% in [18]. For the same compound, the growth in [19] was 28.2%; in assay [20], 34.7%.

As to `Cc1cc(Cl)nc(N(CCCNc2ccnc3cc(Cl)ccc23)Cc2ccco2)n1`, the growth is 8.17% (active) in [1]; 24.1% in [2]; 42.8% in assay [3]; 25.7% in assay [4]; 16.7% in assay [5]; -3.26% (active) in [6]. The growth in assay [7] is 13.8%; in assay [8] it was 29.2%; in assay [9], 19.5%; in assay [10] it was -54.5% (active); in [11] it was 46.2%; in assay [12], 0.302% (active). The growth in [13] was 4.4% (active); in assay [14], 22.9%; in assay [15], 26.6%; in assay [16] it was 52.5%; in assay [17], 20.6%; in assay [18] it was 20.1%. The results for the growth in assay [19] and in assay [20] were 23.3% and -6.17% (active), respectively.
